The test has as its system PPARg DBDmut IVT, anti-PPARg (DBD mutation: PPARg1 K132A/R137A, NR concentration 270 nM). Put plainly: PBM binding z-score (relative to random genomic background probes); higher = stronger binding; sequences stand for … in GC…GCGATTGACAGCGTAGAATGAAGG
In outline: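 Ligand-free nuclear receptor dimers were bound for 1 h to custom Agilent 4×180K protein-binding microarrays. Detection used antibodies against each partner (one per run). Binding z-scores rest on regression-normalized fluorescence, with random background probes as the reference.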
The sequence ACAGACAGGTGATGAAGGTAACTCCGGCTATCAT registered a PBM binding z-score of 0.294.
As for GCGACTGGGGCAAAGCAGGTGACCATAAGGTTGG, the PBM binding z-score is -0.849.
For GCTATTAGTTGAAAGGGCAAACGAATGATTCTCG, the PBM binding z-score came to 0.507.
AGAATGAGGTTATTAAGATCAGGCAATTGCGGTC displayed a PBM binding z-score of 0.448.
To ATCTCTAGGTAAAAGTTCCGTGAATCCCGAGGAT belongs 1.67.
The result for GCTTGCAGATCAAGGTTAAGAAAGACTAAGCTAA reads -0.251; that for ACTAGCAGGCCAAGGGTCACTCCAGATTAGTCCG, -0.469; that for ATCGGAAGGTCGAAGGTGAGTATACCCACCCGAA, -0.28.
CCGACTGGGGCAAAGGTTACCATCCTCAGTACGA: the PBM binding z-score was -0.948.
To CCTACTGGGCAAAGGTCATTGATCAGTCAAAGCA belongs -0.183.
To ATCTCTAGGTAAAGATAGTACAGTGAATGCAAAT belongs 1.08.
To CATACAGGGTCAGCTAGGCCAGAGCAGGGACGGC belongs 0.361; to ATCTATAGGTAAAAGTTCAGTGAATCCCGAGGAT, 1.92.
ATCGAAAGGTCGAGGTGAGTCTAGAGAAAGGGAA yielded a PBM binding z-score of 0.961.
Regarding TCTCGTAGATCAATAGAGGTTAAGAAAGTGCGCT, the PBM binding z-score is 0.204.
On to GCGACTGGGGCAAAGCAGGTTTCCATAAGGTTGG, for which the PBM binding z-score is -0.615.
Consider ACATGTAGGTTATCGGGTCATTCAGTTTGCGCAT, for which the PBM binding z-score was 3.12.
CCGAGTAGGTTACGGGGCATTCAGGCAACGGTGA: the PBM binding z-score was -0.815.
To GTGCCAAGGTGAATAGGTCGTTGATGAGTAGGCG belongs -0.755.
As to GATACAGGGCCAAGGCCAGAGTACGCGTATTGAT, the PBM binding z-score is -1.53.
CCTACTGGGCCATCAGGGCATTGATATCAACGTT came in with a PBM binding z-score of 0.588.
In turn, ATCTCTAGGTAACCAAGTTAAGTGAATGCCGAAC returned a PBM binding z-score of 1.07.
On to ACTAGCAGGCCATGGGTCACTCAAGATTAGTCCG, for which the PBM binding z-score was -0.346.
To CGTCAAAGTTCAAGGTAACGAAACAGAAAGCAGC belongs 0.231; to TTACCAAGGTGAAGGTTGTTGATCCCTCTGTAGA, -0.108; to TCTAGTTGGTCACGGAGGTCTCACACGACGGGTA, 1.23.
To CGTCCAAGGTCAGCAGGTCAGTGAAAGCGACGTG belongs -0.0279.
With CCTGCTATGTCAATGGTCAGCTAAAGCAGCTCGC, the PBM binding z-score is -1.11.
To CCGACTGGGGCAAAGGTTACCATTCTCAGTACGA belongs 0.351; to CGTCCAAGGTCAGCGAGGTCAGTGAATGCCGAGT, -0.834; to AGTCAAAGTTCACTAGCTAACGTAAGATTCAGCT, 0.426.
TCAATTAGTTGAAGGGCAACCGACGAGTCCGTTT displayed a PBM binding z-score of 0.241.
To TCTCGGAGGACACGAAAGGTTAGAGCTCGACATC belongs -0.116; to TGAATGAGGTTATAAGATCAGGGAGCGTTGCAAA, -0.572; to TCTGCTAGGTCAACGAAGGTCAGCTAATCTGCTA, 0.313.
In turn, TCTTGTAGATCAACAGGAGGCTAAGAAAGATCGA displayed a PBM binding z-score of 0.151.
In turn, CTCGAAAGGTCGGGTGAGGTGAGTATACGGATAA returned a PBM binding z-score of 0.324.
Sequence TAGCATAGGTCATTCAGGGGCCAGTATAGAAAGC yielded a PBM binding z-score of 0.381.
Take ATGCCAAGGTGATCGTGAGGTCGTTGATACTAAC: the PBM binding z-score is -0.951.
The result for GAATATAGGTAATACAAGGTGAAAGTCCGATTGT reads 1.21.

Values taken from the supplement of paper PMC6555819.
